Experimental data reported in PubChem BioAssay (NCI).
“And” between values parts separate entries of the source, which are not always exact repeats. Equal values may be shown once. The panel holds about 79,000 compounds, 15% with a hit somewhere; the sample as a whole holds those more often. Cut-off read from the data, not from the text of the source: active = growth inhibition above about 70%; inactive = the rest.

Legend:
[1] = NCI Yeast Anticancer Drug Screen. Data for the rad50 strain (AID 155);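 note: 0% = growth of vehicle-only cultures of the same strain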; conditions: S. cerevisiae rad50 strain growth inhibition; at 50.0 µM; stronger effect = higher value
Procedure, shortened: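 Yeast carrying a defined DNA repair defect were exposed to test compounds, and growth was compared with vehicle-treated controls to give percent inhibition.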

[2] = NCI Yeast Anticancer Drug Screen. Data for the mec2-1 strain (AID 157); conditions: S. cerevisiae mec2-1 strain, at 50.0 µM, stronger effect = higher value
Procedure, shortened: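 Growth inhibition is read against vehicle-treated controls after compound exposure of the mec2-1 yeast strain, which is defective in DNA damage repair or cell cycle control.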

[3] = NCI Yeast Anticancer Drug Screen. Data for the sgs1 mgt1 strain (AID 161);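 note: 0% = growth of cultures given vehicle only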; conditions: S. cerevisiae sgs1 mgt1 strain, at 50.0 µM, stronger effect = higher value
Procedure, shortened: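 Compounds are added to genetically altered yeast, and growth is compared with cultures given vehicle alone to give percent inhibition.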

[4] = NCI Yeast Anticancer Drug Screen. Data for the cln2 rad14 strain (AID 165);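 note: 0% = growth equal to vehicle treated cultures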; conditions: S. cerevisiae cln2 rad14 strain, at 50.0 µM, stronger effect = higher value
Procedure, shortened: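 Growth inhibition, relative to vehicle-treated controls, is the read-out. The test organism is a yeast strain with defined genetic alterations, cln2 rad14.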

[5] = NCI Yeast Anticancer Drug Screen. Data for the bub3 strain (AID 167); conditions: S. cerevisiae bub3 mutant strain, at 50.0 µM, stronger effect = higher value
Procedure, shortened: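 Compounds were applied to a genetically altered yeast strain carrying a cell-cycle control defect. Growth inhibition was scored against vehicle-treated controls.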

[6] = NCI Yeast Anticancer Drug Screen. Data for the mlh1 rad18 strain (AID 175); conditions: S. cerevisiae mlh1 rad18 strain growth inhibition; at 50.0 µM; stronger effect = higher value
Procedure, shortened: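 Cells of a genetically altered yeast strain, deficient in DNA damage repair, were treated with compound. Their growth was then compared with that of vehicle-treated cultures to give inhibition.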

Measured: growth inhibition

O=c1[nH]c(=O)n(C2OC(CO)C(O)C2O)c2ncncc12 (configuration not stated)
inactive: [1] 3.15% and 12.4% | [2] 5.7% and 4.75% | [3] 31.2% and -0.75% | [4] 4.9% and 8.8% | [5] 16.4% and -30.4% | [6] -39.8% and -25.5%

OC1CCN2Cc3ccccc3N=C12 (configuration not stated)
inactive: [1] 3.1% and 22.2% | [2] -0.3% and 21.7% | [3] 17.4% and -5.9% | [4] 4.5% and 15.8% | [5] -3.05% and 13.4% | [6] -2% and -16.8%

COC1OC2COC(c3ccccc3)OC2C(OC(C)=O)C1OC(C)=O (configuration not stated)
inactive: [1] 15.4% and 5.85% | [2] 10.2% and 6.9% | [3] 2.1% and 4.05% | [4] 2.4% and 2.9% | [5] 38.8% and 10% | [6] 19.9% and -14.9%

CC1=C/C(=C(\c2cc(C)c(O)c(C(=O)O)c2)c2c(Cl)ccc(S(=O)(=O)O)c2Cl)C=C(C(=O)O)C1=O
inactive: [1] 25.6% and -15.2% | [2] 0.1% and -0.75% | [3] 22.8% and -4.2% | [4] 21.1% and -2.6% | [5] -3.05% and -7.4% | [6] 41.5% and -2.55%

CC(C)C(=O)/C=C/c1ccccc1
inactive: [1] 11.1% and 21.2% | [2] -2.4% and -2.75% | [3] 10% and -5.25% | [4] 18.2% and -12.6% | [5] 7.7% and -3.95% | [6] 17.8% and 8%

N=C(N)/C=C\C(=O)O
inactive: [1] 1.65% and 2.05% | [2] -9.35% and -13.2% | [3] 4.4% and -11.1% | [4] 17.4% and 14.3% | [5] -21.4% and -33.8% | [6] -4.9% and -14.8%

CC(=O)c1c(O)c(C)c(O)c2c1OC1=CC(=O)C(C(C)=O)C(=O)C12C (configuration not stated)
inactive: [1] 30.6% and 28.6% and -0.1% | [2] 21% and 17.2% and -20.2% | [3] 28.4% and 23.8% and -25.1% | [4] 37% and 23.2% and -19.4% | [5] 30.4% and 24.9% and 12.6% | [6] 23.9% and 31.6% and -25.6%

CC(C)(C)c1cc([N+](C)(C)C)cc(C(C)(C)C)n1
inactive: [1] 1.6% and 19.6% | [2] -5.3% and 8.25% | [3] 1.05% and 14.8% | [4] 2.3% and -16.7% | [5] 20.6% and -2.05% | [6] 6.3% and -5.55%

CC(C)CC(NC(=O)COc1ccccc1Cl)C(=O)O (configuration not stated)
inactive: [1] -9.6% and 5.05% | [2] 15.5% and 14.3% | [3] 3.4% and 6.9% | [4] -11.8% and -9.2% | [5] 1.25% and 7.15% | [6] -8.75% and -13.3%

CSCCC(N)C(=O)NCC(=O)O (configuration not stated)
inactive: [1] -13.8% and -37.5% | [2] -22.9% and -23.1% | [3] -10.8% and 1.4% | [4] 2.9% and -35.9% | [5] -16.1% and -12% | [6] -11.4% and -8.65%

C=CCC1=C(C)C(OC(=O)C=C(C)C)CC1=O (configuration not stated)
inactive: [1] 19.8% and -4.3% | [2] -4% and -13.8% | [3] -6.15% and -6% | [4] 0.25% and -26.2% | [5] 3.6% and -13.3% | [6] -22% and -37%

C[N+](C)(C)CCOP(=O)(O)OP(=O)([O-])OCC1CCC(n2ccc(N)nc2=O)O1 (configuration not stated)
inactive: [1] 7.7% and 4.45% | [2] -11.1% and 0.25% | [3] -18.8% and 9.2% | [4] 5.8% and -2.15% | [5] -38.6% and 2.55% | [6] -38.8% and -3.45%

O=c1c(I)c[nH]cc1I
inactive: [1] -12.1% and -3.2% | [2] -15.9% and 14.1% | [3] -24.1% and 4.45% | [4] 3.35% and 22.6% | [5] -9.4% and 15.7% | [6] 22.2% and 14.8%

NCC(O)c1ccc(O)c(O)c1 (configuration not stated)
inactive: [1] 38.8% and 19.4% | [2] 39.9% and -5.9% | [3] 30.9% and -7.2% | [4] 19% and -32.3% | [5] 28.5% and 13.4% | [6] 44.6% and 14.8%

CC(=O)Nc1ccccc1Cl
inactive: [1] 31.6% and 6% | [2] 6.7% and -9.05% | [3] 14.2% and -20.4% | [4] 24.9% and -20.1% | [5] 20.2% and -15.1% | [6] -11.4% and 21.4%

CC1(C)Nc2ccccc2C(c2ccccc2)=NC1=O
inactive: [1] -2.7% and 4.8% | [2] -17.1% and -15.2% | [3] -7% and 0.85% | [4] -5.75% and -0.25% | [5] -4.7% and -4.6% | [6] 12.7% and 13.3%

O=C(O)c1cc([N+](=O)[O-])c2c(c1)P(=O)(O)c1cc(C(=O)O)cc([N+](=O)[O-])c1O2
inactive: [1] 19.9% and 10.8% | [2] -1.35% and 3.05% | [3] 7.65% and 4.55% | [4] 5.9% and 4.05% | [5] -0.6% and -2.1% | [6] 13.7% and 7.85%

C[S+](C)C
inactive: [1] -5.65% and -0.05% | [2] -7.25% and -2.1% | [3] -2.9% and -2% | [4] 9.1% and -10% | [5] 4.4% and -7.1% | [6] -18.4% and 12.5%

CCOC(=O)C1CN(C)CC(c2ccccc2)C1=O (configuration not stated)
inactive: [1] 12.3% and -8.7% | [2] 14.9% and 1% | [3] 16.1% and -3.5% | [4] -10.4% and -25.1% | [5] 9.25% and -4.45% | [6] 11.1% and 5.6%

O=C(O)/C=C/C(=O)Nc1ccccc1
inactive: [1] -4.8% and -26.8% | [2] -18.7% and -22% | [3] -11.8% and -14.3% | [4] 0.25% and -30.4% | [5] -2.8% and -10.2% | [6] 4.15% and -1.65%

CCCC(=O)Oc1ccccc1C(C)C
inactive: [1] 12.5% and 2.75% | [2] 11.9% and -21.8% | [3] 11% and -5.25% | [4] 14.1% and -8.9% | [5] 6.8% and -0.15% | [6] 1.65% and -19.6%

CC(CC(N)C(=O)O)C(=O)O (configuration not stated)
inactive: [1] -0.4% and -5.1% | [2] -4.75% and -22.6% | [3] -1.95% and -49.1% | [4] 0.25% and -68.8% | [5] 0.9% and -26.1% | [6] -1.85% and -17.2%
